ANO1 activ = TMEM16A chloride channel activators or potentiators, primary screen, cell-based, HTS; Anoctamin-1 (Mus musculus), Q8BHY3; 340,000 compounds, 0.3% hits; B-score at 10 µM; AID 623877, 2012; HEK293 TMEM16A/YFP-H148Q/I152L, iodide quench fluorescence; stronger effect = lower value;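 active = fluorescence-ratio B-score plate-corrected deviation score at least 3 library SD below zero, with starting fluorescence score within 5 deviations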;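 also: channel opened by trigger with iodide after compound preincubation; score built on the fluorescence ratio of max minus min over baseline; more negative score means more quench and so TMEM16A activation or potentiation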
MEKK2mut PB1 HTS = MEK5 binding signal on mutant MEKK2 PB1, primary screen, biochemical, multiplex bead flow cytometry, Alexa488-MEK5 | Alexa488-MEK5 binding to MEKK2 mutant | percent response, % at 10 µM | 290,000 compounds, 0.35% hits; in the data active = percent response above about 24%, passing the limit was not always enough
ANO1 block = TMEM16A chloride channel inhibitors, primary screen, cell-based, HTS; 310,000 compounds, 1.2% hits; HEK293 TMEM16A/YFP iodide influx fluorescence, ionomycin; normalized B-score (activity score, 25-100; higher = stronger inhibition) at 10 µM; Anoctamin-1 (Mus musculus), Q8BHY3; AID 588511, 2011;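 active = ratio plate-corrected score three or more library SD toward inhibition, starting fluorescence score within five deviations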;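 also: score derived from kinetic fluorescence span divided by baseline fluorescence per well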
MEKK3 PB1 HTS = modulators of MEKK3-MEK5 PB1 binding, primary screen, biochemical, wildtype MEKK3, multiplex bead flow cytometry, Alexa488-MEK5; Mitogen-activated protein kinase kinase kinase 3 (Homo sapiens), Q99759; bead-based flow cytometry, Alexa488-MEK5 binding to MEKK3; actives lie on both sides; 0 = blocked by unlabeled MEK5, 100 = vehicle; binding response (% of control), % at 10 µM; 290,000 compounds, 1.4% hits; AID 1529, 2009;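 active = binding response more than 3 SD above or below the average of its plate-row segment, actives on both sides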;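 also: Alexa488 bead fluorescence after subtracting the streptavidin-only scavenger bead signal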
Target sequence (Q99759 whole entry, looked up): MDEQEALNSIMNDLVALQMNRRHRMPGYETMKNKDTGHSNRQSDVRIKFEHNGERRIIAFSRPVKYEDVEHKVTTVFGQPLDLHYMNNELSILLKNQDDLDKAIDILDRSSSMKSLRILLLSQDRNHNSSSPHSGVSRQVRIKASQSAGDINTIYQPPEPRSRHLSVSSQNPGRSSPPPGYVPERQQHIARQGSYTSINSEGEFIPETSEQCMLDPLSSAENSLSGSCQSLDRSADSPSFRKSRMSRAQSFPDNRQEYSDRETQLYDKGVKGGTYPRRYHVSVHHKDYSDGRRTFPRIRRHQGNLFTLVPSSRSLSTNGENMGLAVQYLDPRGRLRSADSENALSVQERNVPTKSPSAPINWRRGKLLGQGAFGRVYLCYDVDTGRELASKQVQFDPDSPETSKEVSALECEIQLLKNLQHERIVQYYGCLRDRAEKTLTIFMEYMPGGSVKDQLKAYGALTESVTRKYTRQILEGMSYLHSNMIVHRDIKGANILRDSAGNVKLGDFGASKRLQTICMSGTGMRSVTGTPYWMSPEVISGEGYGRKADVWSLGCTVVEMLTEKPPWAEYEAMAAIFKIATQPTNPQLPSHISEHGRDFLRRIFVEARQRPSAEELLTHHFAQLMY
MEKK2wt PB1 HTS = modulators of MEK5 binding to wildtype MEKK2, primary screen, biochemical, multiplex bead flow cytometry, Alexa488-MEK5; Mitogen-activated protein kinase kinase kinase 2 (Homo sapiens), Q9Y2U5; Alexa488-MEK5 binding to MEKK2 WT; actives lie on both sides; binding response (% of control), % at 10 µM; 290,000 compounds, 1.1% hits; in the data active = binding response below about 67% or above about 130%
NTR1 agonist = agonists of human NTR1, primary screen, imaging, U2OS cells, beta-arrestin-GFP, high content; Neurotensin receptor type 1 (Homo sapiens), P30989; activation, % at 20 µM; 330,000 compounds, 0.17% hits; NTR1-U2OS beta-arrestin-GFP spot imaging, agonist mode;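 active = activation at or above 40% of the spot to cytoplasm intensity ratio, with at least 20 cells analyzed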;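 also: 0% = DMSO without peptide and 100% = 100 nM NTR1 peptide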
MEKK2wt confirm = modulators of MEK5 binding to wildtype MEKK2, confirmation, biochemical, single concentration, multiplex bead flow cytometry; shares compounds with MEKK3 PB1 HTS; Alexa488-MEK5 binding to MEKK2 WT; actives lie on both sides; binding response (% of control), % at 10 µM; 5,900 compounds, 2.4% hits; AID 1892, 2009; in the data active = binding response below about 16% or above about 210%; inactive = in between
MEKK2mut confirm = mutant MEKK2 PB1-MEK5 binding signal retest – biochemical, single concentration, multiplex bead flow cytometry, confirmation. shares compounds with MEKK3 PB1 HTS. Alexa488-MEK5 binding to MEKK2 mutant. percent response, % at 10 µM. 5,900 compounds, 2% hits; in the data active = percent response mostly above about 71%, no sharp cut-off; inactive = mostly below about 38%;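 also: higher means compound restores mutant binding toward wildtype level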
MEKK3-MEK5 inh = MEKK3 wild-type PB1 binding to MEK5, inhibitors, confirmation, biochemical, bead multiplex flow cytometry, single concentration, wildtype; shares compounds with MEKK3 PB1 HTS; Alexa488-MEK5 binding to MEKK3; stronger effect = lower value; binding response (% of control), % at 10 µM; 5,900 compounds, 1.8% hits;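 active = binding response below 72% of control, or above a set upper limit, though filed actives all read lower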;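 also: 100% = DMSO only wells and 0% = binding blocked by excess unlabeled MEK5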
* marks the source's active call; other numbers are inactive results; i = inactive; . = no result shown; [ ] = dose if it differs, or a comment. Rows were chosen to be rich in hits. Some 3.4% of all compounds tested hit in one or more screens of this group.

SMILES	ANO1 activ	MEKK2mut PB1 HTS	ANO1 block	MEKK3 PB1 HTS	MEKK2wt PB1 HTS	NTR1 agonist	MEKK2wt confirm	MEKK2mut confirm	MEKK3-MEK5 inh
CCc1cccc2c(N=O)c(O)[nH]c12	i	0	i	136*	110	1	108	8	105
Cc1ccc(C(=O)/C=C/NCc2ccc(F)cc2)cc1	i	-1	i	111	103	0	.	.	.
Cc1ccc(C2=NS(=O)(=O)N(C)C(C(=O)N3CCOCC3)=C2)cc1	i	0	i	97	99	2	.	.	.
COc1ccc(N2CCN(Cc3cc(OC)c(O)c([N+](=O)[O-])c3)CC2)cc1	i	4	i	105	111	0	.	.	.
OCc1nc2ccccc2n1Cc1ccc(Cl)cc1	i	1	i	105	110	1	.	.	.
CCCCN1C(=S)NC[C@@H]1c1ccccc1	i	3	i	105	101	-2	.	.	.
CC1CCN(S(=O)(=O)c2ccc(S(=O)(=O)N3CCCC3)cc2)CC1	i	4	i	100	104	0	.	.	.
O=C(Nc1ccncc1)c1cc2ccccc2cc1O	i	.	i	.	.	5	.	.	.
CC(=O)N1CCN2C(=O)C1CCCC(=O)c1cc(C)ccc12 (centres undefined)	i	5	i	48*[inhibitor]	64	0	103	0	99
O=C(NC1CCCC1)C1CCN(S(=O)(=O)c2cccc3cccnc23)CC1	i	5	i	109	113	-1	.	.	.
Cc1cc(C)c(NC(=O)C2CCCN2C(=O)NC2CCCCC2)c(C)c1 (centres undefined)	i	6	i	125*	102	-3	108	3	105
C=CCN(c1ccccc1OC)S(=O)(=O)c1cccc(C(=O)OCC(=O)c2c[nH]c3ccccc23)c1	i	0	i	138*	119	2	115	0	103
CC(C)CN1CCC(=O)N([C@H](COc2ccccc2)Cc2ccccc2)CC1	i	4	i	102	100	0	.	.	.
COC(=O)c1cc(C(C)=O)c(C)[nH]c1=O	i	1	i	128*	112	1	96	-3	98
Cc1ccc(S(=O)(=O)c2c(C)cc(-c3ccccc3)[nH]c2=O)cc1	i	7	i	143*	134*	0	102	-1	103
COc1ccc(Cl)cc1NC(=O)C(OC)c1ccccc1 (centres undefined)	i	-3	i	103	105	0	.	.	.
N#CC1=C(N)Oc2n[nH]c(-c3cccs3)c2C1c1cccnc1 (centres undefined)	i	6	i	123*	108	2	120	6	92
Cc1ccc(-n2c(N)c(S(=O)(=O)c3ccccc3)c3nc4ccccc4nc32)cc1	i	-5	i	101	95	0	.	.	.
CCOc1ccccc1N1Cc2cc(C)c(C)cc2C1	i	4	i	96	92	9	.	.	.
COc1cc(C(CCN2CCCCC2)c2c(OC)cc(OC)c3c(C)cc(=O)oc23)cc(OC)c1OC (centres undefined)	i	6	i	118	141*	-3	105	4	100
O=C(CSc1nnc(CNc2ccc(F)cc2)o1)OC1CCCCC1	i	-16	i	2.0*[inhibitor]	2.0*[inhibitor]	-1	95	-3	99
CCCCSc1ncnc2[nH]ncc12	i	-7	i	98	96	1	.	.	.
CCOC(=O)c1cnn(-c2ccccc2)c1NC(=O)c1ccccc1	i	3	i	100	104	1	.	.	.
CC1CN(c2nc3ccccc3nc2C(C#N)C(=O)NC2CCCCC2)CC(C)O1 (centres undefined)	.	-49	i	15*[inhibitor]	22*	2	106	10	103
CCn1c(SCC(=O)NNC(=S)Nc2ccc(C)cc2)nnc1-c1ccc(Cl)cc1	i	1	i	134*	111	0	97	0	106
SMILES	ANO1 activ	MEKK2mut PB1 HTS	ANO1 block	MEKK3 PB1 HTS	MEKK2wt PB1 HTS	NTR1 agonist	MEKK2wt confirm	MEKK2mut confirm	MEKK3-MEK5 inh
Cc1ccccc1NC(=O)c1nc2nccc(C)n2n1	i	-3	i	69*[inhibitor]	91	-2	110	-2	102
c1ccc(CN2CCC(Nc3nc(-c4cccnc4)nc4ccccc34)CC2)cc1	i	16	i	102	144*	6	137	12	98
CCOc1ccc(Nc2nc(N3CCCCC3)nc(N3CCCCC3)n2)cc1	i	-7	i	78*[inhibitor]	87	5	114	11	108
CC(=O)c1c(C)[nH]c(C(=O)Nc2ccc3c(c2)OCCO3)c1C	i	7	i	110	106	-1	.	.	.
CCN(C(=O)c1ccco1)c1nnc(-c2ccc(OC)cc2)s1	i	4	i	66*[inhibitor]	78	1	104	-2	103
O=C(CN(Cc1ccco1)C(=O)c1ccc(N2CCCC2=O)cc1)Nc1ccccc1C(F)(F)F	i	.	i	.	.	-2	.	.	.
O=C(Nc1cc(C(F)(F)F)ccc1F)C1CCCC1	i	4	i	106	109	1	.	.	.
Cc1nnc(SCC(=O)NNC(=O)COc2ccc(Br)cc2)n1C	i	.	.	.	.	1	.	.	.
Cc1cccc(C2c3[nH]c4ccccc4c3CCN2Cc2cccn2-c2ncccn2)c1 (centres undefined)	i	30	i	110	149*	10	109	5	102
COc1ccccc1CNC(=O)CSc1nnc2ccc(-c3cccnc3)nn12	i	171*	i	105	103	2	101	-3	102
